Source: PubChem BioAssay (NCI)
About 83,000 compounds went through this panel and 20% of them were active in at least one assay; those are over-represented in the sample as a whole.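 Cell lines were cultured in 96-well plates, exposed to a single compound concentration, and assessed for percent growth 48 hours later.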 Calls of active or inactive are those of the source. The calls were made as follows: active = growth percent below 10; inactive = the rest.

Experiments:
Experiment in all cases: NCI-60 one-dose screen, 48 h (100 = growth as untreated, 0 = no growth, -100 = all killed)
Details in all cases: 10 µM unless noted
SK-MEL-2 melanoma = test system: SK-MEL-2 melanoma
EKVX NSCLC = test system: EKVX NSCLC
SN12C renal = test system: SN12C renal
UO-31 renal = test system: UO-31 renal
TK-10 renal = test system: TK-10 renal
ACHN renal = test system: ACHN renal
CAKI-1 renal = test system: CAKI-1 renal
A498 renal = test system: A498 renal
CCRF-CEM leukemia = test system: CCRF-CEM leukemia
MOLT-4 leukemia = test system: MOLT-4 leukemia
SR leukemia = test system: SR leukemia
RPMI-8226 leukemia = test system: RPMI-8226 leukemia
OVCAR-8 ovarian = test system: OVCAR-8 ovarian
OVCAR-5 ovarian = test system: OVCAR-5 ovarian
OVCAR-4 ovarian = test system: OVCAR-4 ovarian
SK-OV-3 ovarian = test system: SK-OV-3 ovarian
IGROV1 ovarian = test system: IGROV1 ovarian
OVCAR-3 ovarian = test system: OVCAR-3 ovarian
HS 578T breast = test system: HS 578T breast
NCI/ADR-RES ovarian = test system: NCI/ADR-RES ovarian

Measured: growth

COc1cccc(CCC(=O)c2cc3c(N)c(C(=O)Nc4cccc(Cl)c4C)sc3nc2C)c1
active: A498 renal -6.77% | CCRF-CEM leukemia 8.7% | SR leukemia 9.08% | RPMI-8226 leukemia 7.83% | OVCAR-3 ovarian -8.82% | HS 578T breast 2.96%
inactive: SK-MEL-2 melanoma 36.5% | EKVX NSCLC 36.2% | SN12C renal 36% | UO-31 renal 30.7% | TK-10 renal 52.9% | ACHN renal 32.2% | CAKI-1 renal 20.5% | MOLT-4 leukemia 16% | OVCAR-8 ovarian 24.1% | OVCAR-5 ovarian 28.3% | OVCAR-4 ovarian 36.9% | SK-OV-3 ovarian 32.4% | IGROV1 ovarian 24.4% | NCI/ADR-RES ovarian 10.7%

Cc1c2c(cc[n+]1Cc1ccccc1)c1ccc(OCC3CCCCC3)cc1n2CC1CCCCC1
inactive: NCI/ADR-RES ovarian 31.5%
active: SK-MEL-2 melanoma -86.5% | EKVX NSCLC -75.5% | SN12C renal -91.9% | UO-31 renal -93.1% | TK-10 renal -93.6% | ACHN renal -100% | CAKI-1 renal -92.5% | A498 renal -97.4% | CCRF-CEM leukemia -36.2% | MOLT-4 leukemia -64.5% | SR leukemia -57.7% | RPMI-8226 leukemia -45.2% | OVCAR-8 ovarian -90.1% | OVCAR-5 ovarian -95.5% | OVCAR-4 ovarian -94.3% | SK-OV-3 ovarian -53.4% | IGROV1 ovarian -70.6% | OVCAR-3 ovarian -100% | HS 578T breast -36.2%

COc1cc(NCC(O)CN(CC(C)C)CC(C)C)c2nc(C)ccc2c1 (stereo not drawn)
inactive: SK-MEL-2 melanoma 99% | EKVX NSCLC 79.8% | SN12C renal 92.3% | UO-31 renal 66.9% | TK-10 renal 105% | ACHN renal 89.4% | CAKI-1 renal 74.1% | A498 renal 86.2% | CCRF-CEM leukemia 115% | MOLT-4 leukemia 78% | SR leukemia 102% | RPMI-8226 leukemia 99.4% | OVCAR-8 ovarian 87.2% | OVCAR-5 ovarian 122% | OVCAR-4 ovarian 40.2% | SK-OV-3 ovarian 75.2% | IGROV1 ovarian 86.9% | OVCAR-3 ovarian 53.2% | HS 578T breast 85.1%

Cc1cccc(Oc2ccc(Nc3ncnc4ccc(NC(=O)CNCCO)cc34)cc2Cl)c1
inactive: SK-MEL-2 melanoma 87.8% | EKVX NSCLC 34.9% | SN12C renal 39.4% | UO-31 renal 41% | TK-10 renal 39.8% | ACHN renal 27.1% | CAKI-1 renal 52.9% | A498 renal 49.7% | CCRF-CEM leukemia 72.3% | MOLT-4 leukemia 62% | RPMI-8226 leukemia 71.7% | OVCAR-8 ovarian 66.7% | OVCAR-5 ovarian 78.8% | OVCAR-4 ovarian 67.7% | SK-OV-3 ovarian 10.8% | OVCAR-3 ovarian 49.7% | HS 578T breast 83.5%
active: SR leukemia 5.67% | IGROV1 ovarian 9.02%

C#Cc1cccc(NC(=O)Nc2ccc(NC(=O)CCl)cc2)c1
active: SK-MEL-2 melanoma -25% [8.25 µM] | SN12C renal -9.22% [8.25 µM] | UO-31 renal -97.4% [8.25 µM] | TK-10 renal -71.4% [8.25 µM] | ACHN renal -99.5% [8.25 µM] | CAKI-1 renal 9.01% [8.25 µM] | CCRF-CEM leukemia -29.8% [8.25 µM] | MOLT-4 leukemia -9.78% [8.25 µM] | SR leukemia -36.4% [8.25 µM] | RPMI-8226 leukemia -37.1% [8.25 µM] | OVCAR-8 ovarian -14.9% [8.25 µM] | OVCAR-5 ovarian -14.5% [8.25 µM] | OVCAR-4 ovarian -50.8% [8.25 µM] | SK-OV-3 ovarian -86.7% [8.25 µM] | IGROV1 ovarian -88% [8.25 µM] | OVCAR-3 ovarian -88% [8.25 µM] | HS 578T breast -4.85% [8.25 µM] | NCI/ADR-RES ovarian -8.33% [8.25 µM]
inactive: EKVX NSCLC 88.3% [8.25 µM] | A498 renal 76.4% [8.25 µM]

CC1=CC[C@@H]2CC[C@]3(C)[C@H](CC[C@@H]4[C@@]5(C)CCCNC(C)(C)[C@@H]5CC[C@]43C)[C@H]2[C@@H]1C
active: ACHN renal 8.91% | CCRF-CEM leukemia 5.21% | MOLT-4 leukemia -8.43% | SR leukemia 5.05% | RPMI-8226 leukemia -32.8% | OVCAR-8 ovarian -87.3% | OVCAR-4 ovarian -41% | OVCAR-3 ovarian -28.9% | NCI/ADR-RES ovarian -45.1%
inactive: SK-MEL-2 melanoma 94.6% | EKVX NSCLC 84.5% | SN12C renal 48.3% | UO-31 renal 55.7% | TK-10 renal 80.5% | CAKI-1 renal 30.4% | A498 renal 60.2% | OVCAR-5 ovarian 41.1% | SK-OV-3 ovarian 103% | IGROV1 ovarian 40.5% | HS 578T breast 92.9%

COc1cc(-c2nc3sccn3c2-c2ccnc(NCCNS(=O)(=O)c3ccc(F)cc3)n2)ccc1F
inactive: EKVX NSCLC 23.6% | SN12C renal 15.1% | TK-10 renal 20.2% | A498 renal 22.5% | OVCAR-5 ovarian 56% | OVCAR-4 ovarian 10.8% | SK-OV-3 ovarian 22.9% | OVCAR-3 ovarian 25.3% | HS 578T breast 28.4%
active: SK-MEL-2 melanoma -38.3% | UO-31 renal -11.1% | ACHN renal 0.0766% | CAKI-1 renal 8.83% | CCRF-CEM leukemia 2.47% | MOLT-4 leukemia -15.4% | SR leukemia 8.1% | RPMI-8226 leukemia -39.4% | OVCAR-8 ovarian -9.78% | IGROV1 ovarian 3.95% | NCI/ADR-RES ovarian 8.6%

Cc1cc(C)c(C=O)c(C)c1
inactive: SK-MEL-2 melanoma 106% | EKVX NSCLC 101% | SN12C renal 103% | UO-31 renal 86.3% | TK-10 renal 103% | ACHN renal 108% | CAKI-1 renal 94.1% | A498 renal 102% | CCRF-CEM leukemia 78.6% | MOLT-4 leukemia 85% | SR leukemia 105% | RPMI-8226 leukemia 89.8% | OVCAR-8 ovarian 94.2% | OVCAR-5 ovarian 98.5% | OVCAR-4 ovarian 108% | SK-OV-3 ovarian 74.7% | IGROV1 ovarian 111% | OVCAR-3 ovarian 107% | HS 578T breast 104% | NCI/ADR-RES ovarian 107%

COc1ccc(NC(=O)c2sc3nc(C)c(C(=O)CCc4cccc(OC)c4)cc3c2N)cc1
inactive: SK-MEL-2 melanoma 53.2% | EKVX NSCLC 82.8% | SN12C renal 73% | UO-31 renal 51% | TK-10 renal 85.4% | ACHN renal 95.2% | CAKI-1 renal 71% | A498 renal 19.2% | CCRF-CEM leukemia 65.4% | MOLT-4 leukemia 48.1% | SR leukemia 20.4% | RPMI-8226 leukemia 45.7% | OVCAR-8 ovarian 90.9% | OVCAR-5 ovarian 68.9% | OVCAR-4 ovarian 76.5% | SK-OV-3 ovarian 70.5% | IGROV1 ovarian 75.8% | OVCAR-3 ovarian 26.1% | HS 578T breast 82% | NCI/ADR-RES ovarian 61.3%

CC1(C)CN(Cc2ccccc2)CCN1Cc1ccccc1
inactive: SK-MEL-2 melanoma 103% | EKVX NSCLC 106% | SN12C renal 96.1% | UO-31 renal 93.6% | TK-10 renal 96.3% | ACHN renal 109% | CAKI-1 renal 102% | A498 renal 85.8% | CCRF-CEM leukemia 90.9% | MOLT-4 leukemia 100% | SR leukemia 95.8% | RPMI-8226 leukemia 98% | OVCAR-8 ovarian 104% | OVCAR-5 ovarian 103% | OVCAR-4 ovarian 113% | SK-OV-3 ovarian 122% | IGROV1 ovarian 101% | OVCAR-3 ovarian 106% | HS 578T breast 99.1% | NCI/ADR-RES ovarian 105%

Brc1ccc(C2CC(c3cccc(Nc4ccncc4)c3)=NN2c2ccccc2)cc1 (stereo not drawn)
active: SR leukemia 4.53%
inactive: SK-MEL-2 melanoma 102% | EKVX NSCLC 95.7% | SN12C renal 81.2% | UO-31 renal 74.6% | TK-10 renal 94.4% | ACHN renal 91.3% | CAKI-1 renal 81.1% | A498 renal 80.2% | CCRF-CEM leukemia 63.2% | MOLT-4 leukemia 47.3% | RPMI-8226 leukemia 50.5% | OVCAR-8 ovarian 77.6% | OVCAR-5 ovarian 89.3% | OVCAR-4 ovarian 70.3% | SK-OV-3 ovarian 84.4% | IGROV1 ovarian 58.3% | OVCAR-3 ovarian 80% | HS 578T breast 90.9% | NCI/ADR-RES ovarian 79.2%

COc1ccc(C(=O)c2cc3c(N)c(C(=O)Nc4cccc(Br)c4C)sc3nc2C)cc1
inactive: SK-MEL-2 melanoma 17.6% | EKVX NSCLC 38.3% | SN12C renal 19.2% | UO-31 renal 21% | TK-10 renal 54.3% | ACHN renal 24% | CAKI-1 renal 15.2% | MOLT-4 leukemia 10.2% | OVCAR-5 ovarian 40.6% | OVCAR-4 ovarian 37.4% | SK-OV-3 ovarian 23.2% | IGROV1 ovarian 24.3% | HS 578T breast 12.4%
active: A498 renal -13.2% | CCRF-CEM leukemia 9.3% | SR leukemia -21.4% | RPMI-8226 leukemia 8.87% | OVCAR-8 ovarian 1.15% | OVCAR-3 ovarian -20.1% | NCI/ADR-RES ovarian 0.768%

Cc1ccc2[nH]c(=S)n(-c3ccc(S(=O)(=O)Nc4ccc(Cl)nn4)cc3)c(=O)c2c1
inactive: SK-MEL-2 melanoma 106% | EKVX NSCLC 97.8% | SN12C renal 96.9% | UO-31 renal 85.2% | TK-10 renal 100% | ACHN renal 104% | CAKI-1 renal 90.6% | A498 renal 92.1% | CCRF-CEM leukemia 100% | MOLT-4 leukemia 100% | SR leukemia 94.2% | RPMI-8226 leukemia 103% | OVCAR-8 ovarian 97.7% | OVCAR-5 ovarian 103% | OVCAR-4 ovarian 110% | SK-OV-3 ovarian 108% | IGROV1 ovarian 105% | OVCAR-3 ovarian 108% | HS 578T breast 94.4% | NCI/ADR-RES ovarian 103%

Cc1ccccc1-c1cc(Cc2ccc(F)cc2)c(=O)[nH]n1
active: CCRF-CEM leukemia -50.9% | SR leukemia -21.2%
inactive: SK-MEL-2 melanoma 122% | EKVX NSCLC 81.8% | SN12C renal 148% | UO-31 renal 70.5% | TK-10 renal 122% | ACHN renal 105% | CAKI-1 renal 54.4% | A498 renal 117% | MOLT-4 leukemia 58.1% | RPMI-8226 leukemia 50.9% | OVCAR-8 ovarian 90.4% | OVCAR-5 ovarian 106% | OVCAR-4 ovarian 103% | SK-OV-3 ovarian 98.2% | IGROV1 ovarian 97.4% | OVCAR-3 ovarian 104% | HS 578T breast 99.9% | NCI/ADR-RES ovarian 102%
